Measured values from PubChem BioAssay (NCATS).
Inconclusive results are not listed. A call without a number means that no potency is given here. Calls of active or inactive are those of the source. Unless noted, calls follow the shape of the dose curve; as a rule, active = well fitted curve in the direction sought with a large enough effect; inconclusive = small, poorly fitted or top-dose-only effect, or another doubt; inactive = no such curve, though single readings can be large; an effect the other way counts as inactive or inconclusive.

Tested on: not listed separately
Experiment: S16 Schwann cell viability assay (CellTiter-Glo assay) (AID 624031);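 also: cellular ATP luminescence as a viability measure; nearly all actives have a fitted effect of over 70% in size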
Conditions: S16 rat Schwann cells viability, 24 h; series mostly up to 57.5 µM
How it was run: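 Native S16 Schwann cells (rat), serum-containing medium, overnight attachment then 24 h drug exposure at 37 °C/5% CO2. CellTiter-Glo ATP signal; normalized to cell-free and vehicle wells.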

| Compound | Potency |
| --- | --- |
| COC(=O)C1=CCCN(C)C1 | inactive |
| COc1ccc(C(=O)N2CCCC2=O)cc1 | inactive |
| NC(=O)CN1CCCC1=O | inactive |

Tested on: not listed separately
Experiment: S16 Schwann cell PMP22 intronic element firefly luciferase assay (AID 624032); also: nearly all actives have a fitted effect of over 30% in size; also: potency is read from the fitted curve at half-maximal effect
Conditions: S16 rat Schwann cells, PMP22 element FLuc, 24 h; series mostly up to 57.5 µM
How it was run: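 Rat S16 Schwann cells stably carrying firefly luciferase driven by a PMP22 intronic element, in 10% FBS, treated 24 h at 37 C. ONE-Glo luminescence normalized to PTC124 control and DMSO (0%); curves classed by r2, magnitude and activity.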

| Compound | Potency |
| --- | --- |
| COC(=O)C1=CCCN(C)C1 | inactive |
| C[C@]12CC[C@H]3[C@@H](CC=C4C[C@@H](O)CC[C@@]43C)[C@@H]1CC[C@@H]2O | inactive |
| COc1ccc(C(=O)N2CCCC2=O)cc1 | inactive |
| NC(=O)CN1CCCC1=O | inactive |
| CC[C@]1(O)CC[C@H]2[C@@H]3CCC4=CCCC[C@@H]4[C@H]3CC[C@@]21C | 9.07 µM (active) |
| CN1C[C@@H](NS(=O)(=O)N(C)C)C[C@@H]2c3cccc4c3c(cn4C)C[C@H]21 | inactive |

Tested on: not listed separately
Experiment: S16 Schwann cell PMP22 intronic element beta-lactamase assay (AID 624044; calls by dose curve; also: nearly all actives have a fitted effect of over 15% in size)
Conditions: S16 rat Schwann cells, PMP22 element beta-lactamase FRET, 24 h; series mostly up to 38.3 µM
How it was run: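 Rat S16 Schwann cells with beta-Lac driven by a PMP22 intronic element, compound-treated 24 h at 37 °C. LiveBLAzer FRET B/G read: 460 nm normalized to potassium clavulanate vs DMSO; 535 nm FRET as viability; concentration-effect curves classified.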

| Compound | Potency |
| --- | --- |
| C#C[C@]1(O)CC[C@H]2[C@@H]3CCC4=CC(=O)CCC4=C3C=C[C@@]21CC | inactive |
| Nc1ccc(N)cc1 | inactive |
| CC[C@]1(O)CC[C@H]2[C@@H]3CCC4=CCCC[C@@H]4[C@H]3CC[C@@]21C | inactive |

Biological target: Glutaminase kidney isoform, mitochondrial (Homo sapiens) (UniProt O94925)
Experiment: qHTS for Inhibitors of Glutaminase (GLS): LOPAC Validation (AID 624146);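 also: glutamate product detected by oxidase and peroxidase coupled Amplex red fluorescence gain; nearly all actives have a fitted effect of over 60% in size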
Conditions: glutaminase enzyme activity inhibition; series mostly up to 46.1 µM
How it was run: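 Glutamate formation by hKGA was monitored fluorometrically using coupled glutamate oxidase, HRP and Amplex Red. Substrate was added as 1 mM L-glutamine solution; incubation was 30 min at RT after an initial read.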

Glutaminase kidney isoform, mitochondrial (Homo sapiens), sequence (O94925 whole entry, looked up, canonical isoform): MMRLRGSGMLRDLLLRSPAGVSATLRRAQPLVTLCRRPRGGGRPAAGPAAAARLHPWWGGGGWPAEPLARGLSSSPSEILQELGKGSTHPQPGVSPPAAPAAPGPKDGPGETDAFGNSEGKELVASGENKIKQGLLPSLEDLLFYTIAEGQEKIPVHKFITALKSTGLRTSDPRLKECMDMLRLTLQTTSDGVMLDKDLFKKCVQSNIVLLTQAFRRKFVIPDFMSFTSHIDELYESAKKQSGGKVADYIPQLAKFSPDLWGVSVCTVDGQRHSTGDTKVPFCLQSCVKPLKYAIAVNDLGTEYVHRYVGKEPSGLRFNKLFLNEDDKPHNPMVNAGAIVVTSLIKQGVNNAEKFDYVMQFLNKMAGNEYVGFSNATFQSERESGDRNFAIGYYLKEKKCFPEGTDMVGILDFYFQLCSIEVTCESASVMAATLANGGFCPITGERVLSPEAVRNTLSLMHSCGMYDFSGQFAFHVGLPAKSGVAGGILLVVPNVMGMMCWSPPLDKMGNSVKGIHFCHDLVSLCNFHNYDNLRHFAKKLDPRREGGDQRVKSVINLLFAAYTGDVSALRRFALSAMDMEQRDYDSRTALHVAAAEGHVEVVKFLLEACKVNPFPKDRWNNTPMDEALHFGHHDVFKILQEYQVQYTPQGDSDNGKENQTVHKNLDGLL

| Compound | outcome |
| --- | --- |
| COC(=O)C1=CCCN(C)C1 | inactive |
| COc1ccc(C(=O)N2CCCC2=O)cc1 | inactive |
| NC(=O)CN1CCCC1=O | inactive |

Biological target: Glucagon-like peptide 1 receptor (Homo sapiens) (UniProt P43220)
Experiment: qHTS of GLP-1 Receptor Agonists: LOPAC Validation (AID 624148);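 also: higher luminescence signal means agonism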
Conditions: GLP-1R agonist cell assay; series mostly up to 46.1 µM
How it was run: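 HEK293 cells stably co-expressing GLP-1R and a cAMP-responsive luciferase reporter, plated 12 hours before compound, then incubated 4-6 hr at 37 deg C. Luminescence read 12 min after detection reagent.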

Glucagon-like peptide 1 receptor (Homo sapiens), sequence (P43220 whole entry, looked up): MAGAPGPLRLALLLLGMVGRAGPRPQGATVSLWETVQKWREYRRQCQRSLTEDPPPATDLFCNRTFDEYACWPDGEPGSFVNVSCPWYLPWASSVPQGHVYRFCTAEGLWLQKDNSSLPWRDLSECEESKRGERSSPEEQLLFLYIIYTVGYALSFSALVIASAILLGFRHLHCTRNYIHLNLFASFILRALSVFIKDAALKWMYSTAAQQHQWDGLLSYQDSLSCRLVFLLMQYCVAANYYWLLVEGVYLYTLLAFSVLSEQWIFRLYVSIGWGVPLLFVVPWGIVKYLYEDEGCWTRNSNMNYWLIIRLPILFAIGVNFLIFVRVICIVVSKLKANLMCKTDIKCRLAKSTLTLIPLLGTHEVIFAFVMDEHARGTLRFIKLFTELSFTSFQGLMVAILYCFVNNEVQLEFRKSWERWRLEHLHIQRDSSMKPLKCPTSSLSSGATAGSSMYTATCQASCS

| Compound | outcome |
| --- | --- |
| COC(=O)C1=CCCN(C)C1 | inactive |
| COc1ccc(C(=O)N2CCCC2=O)cc1 | inactive |
| NC(=O)CN1CCCC1=O | inactive |

Tested on: not listed separately
Experiment: qHTS of Nrf2 Activators: LOPAC Validation (AID 624149)
Conditions: Nrf2/ARE reporter cell assay; series mostly up to 46.1 µM
How it was run: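 Luminescence read-out of ARE-luciferase activation: AREc32_Fluc cells treated with compounds for 24 hr at 37 deg C, then lysed with Steady-Glo for 30 min at room temperature before reading.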

| Compound | outcome |
| --- | --- |
| COC(=O)C1=CCCN(C)C1 | inactive |
| COc1ccc(C(=O)N2CCCC2=O)cc1 | inactive |
| NC(=O)CN1CCCC1=O | inactive |

Tested on: not listed separately
Experiment: HTS Assay for Allosteric Antagonists of the Human D2 Dopamine Receptor: Hit Validation in HTRF (AID 624455);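 also: stable D1 dopamine receptor cell line scored for blocking the D1 response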
Conditions: Cells stably expressing D1 dopamine receptor, inhibition mode; series mostly up to 46.1 µM
How it was run: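 First, antagonism was screened by calcium flux in a force-coupled, inducible Hek293 Trex D2 line challenged with EC80 dopamine. Hits then went into an HTRF assay in cells stably expressing D1, testing inhibition of the D1 response.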

| Compound | Potency |
| --- | --- |
| COC(=O)C1=CCCN(C)C1 | inactive |
| COc1ccc(C(=O)N2CCCC2=O)cc1 | inactive |
| NC(=O)CN1CCCC1=O | inactive |
